Many of the other results were omitted from the sample, so hits are more common in it than they were.
GFP derepression: qHTS Assay for Epigenetic Modulators | mouse C127i GFP locus derepression, cytometry, 30 h | Potency, µM (series often up to 46.1 µM) | 68,000 compounds, 0.09% hits | AID 597, 2007
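Derepression screen: silenced CMV-GFP reporter in murine C127i cells, 30 h compound incubation at 37 C, washed cells imaged by laser-scanning cytometer to enumerate GFP-expressing objects of 20 to 120 um.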
Caspase-1 inhib: qHTS Assay for Allosteric/Competitive Inhibitors of Caspase-1. P29466. Caspase-1 enzyme, Ac-WEHD-AFC fluorogenic rate. Potency, µM (highest dose often 57.5 µM), usual class: inhibitors. 75,000 compounds, 0.03% hits. AID 900, 2007
Ub-GFP proteasome: Ubiquitin-GFP Assay; Potency, µM (top dose mostly 45.9 µM), actives largely listed as activators; Ubiquitin-GFP reporter cells, proteasome inhibition, GFP fluorescence; response scale: untreated = 0%, 10 µM MG-132 = 100%; AID 526, 2006; 67,000 tested, under 10 active; active means well fitted activation curve with a large enough effect, not every such curve was filed as active; inconclusive means small, poorly fitted or top-dose-only effect, or another doubt; inactive means no such curve, though single readings can be large or run the other way
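Proteasome block read as GFP accumulation: ubiquitin(G76V)-GFP U2OS cells exposed to compound (2.9 nM–46 uM) for 4 hr at 37 C. Normalization used untreated cells as 0% and 10 uM MG-132 as 100%; concentration-response curves fitted.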
Caspase-7 inhib: qHTS Assay for Allosteric/Competitive Inhibitors of Caspase-7; P55210; recombinant caspase-7, Ac-DEVD-AFC fluorescence rate; Potency, µM (series often up to 57.5 µM), hits mostly inhibitors; 75,000 compounds, 0.02% hits; AID 889, 2007; active means well fitted inhibition curve with a large enough effect in the main read-out, with a control signal flat, not every such curve was filed as active; inconclusive means small, poorly fitted or top-dose-only effect, or a change in a side signal
HBB splice mod: qHTS Assay for Modulators of Hemoglobin Beta Chain Splicing; Potency, µM (highest dose often 46.1 µM), usual class: activators; HBB splicing reporter cell assay, activation; EGFP reporter with mutant IVS2-654 intron; response scale: normalised to 500 nM splice-correcting PNA; AID 925, 2007; 65,000 compounds, 0.06% hits
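HeLa cells stably expressing EGFP interrupted by mutant beta-globin intron 2 (IVS2-654), 500/well in 2% FCS. Treated with compound for 2 days at 37C. Splicing correction scored as total well GFP intensity (488 nm excitation, 500-520 nm emission); 500 nM antisense PNA served as control.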
GBA activity: Glucocerebrosidase; 48,000 compounds, 1.1% hits; purified enzyme, resorufin glucoside fluorescence (screen aimed at inhibitors), 20 min; Lysosomal acid glucosylceramidase (Homo sapiens), P04062; Potency, µM; AID 360, 2006; in the data active means potency below about 15 µM; inconclusive means mostly about 16 µM to 33 µM;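 further: the screen sought inhibitors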
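Compounds titrated against 0.2 nM normal enzyme, 30 uM resorufin beta-D-glucopyranoside substrate, citrate/phosphate buffer with taurocholate and tween-20, pH 5.9. Reaction ran 20 min at room temperature; fluorescence (Ex 548/Em 600) gave AC50.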
Large screens that a line does not name were inactive. Unless noted, the call rests on the fitted dose curve; in most records, active means well fitted curve in the direction sought with a large enough effect; inconclusive means small, poorly fitted or top-dose-only effect, or another doubt; inactive means no such curve, though single readings can be large; an effect the other way counts as inactive or inconclusive.

CC(=O)N1CCN(c2ccc(NC(=O)c3ccccc3Br)cc2Cl)CC1	GBA activity 0.33
CCN(CCCNC(=O)C1CCC(=O)N1C1CCCC1)c1cccc(C)c1 (stereo unspecified)	none
CCSc1sccc1C1C(C#N)=C(N)N(c2cccnc2)C2=C1C(=O)CCC2 (stereo unspecified)	none
COc1ccccc1Nc1nc(N)nc(CN2CCC(Cc3ccccc3)CC2)n1	GBA activity 0.93
N#CC1=C(N)N(c2ccccc2)C2=C(C(=O)CCC2)C1c1ccsc1 (stereo unspecified)	GBA activity 15
O=C(NC1CCCC1)C(c1cccs1)N(Cc1ccco1)C(=O)Cn1nnc(-c2cccs2)n1 (stereo unspecified)	GBA activity 11 (no result: HBB splice mod)
Cc1cccc(Nc2nc(N)nc(CN3CCC(C)CC3)n2)c1C	GBA activity 12
Cc1cc(C)c(/C=C2/C(=O)Nc3ccccc32)[nH]1	HBB splice mod 32µM (no result: GBA activity)
COc1ccccc1N1CCN(Cc2nc(N)nc(Nc3ccccc3)n2)CC1	GBA activity 4.8
COc1ccc(Nc2nc(N)nc(CN3CCC(Cc4ccccc4)CC3)n2)cc1	none (no result: GBA activity)
Cc1cc(NC(=O)c2ccc(Cl)cc2)no1	none (no result: HBB splice mod)
COc1ccc(C(=O)Oc2c(CN3CCOCC3)cc(Cl)c3cccnc23)cc1	GFP derepression 7.9µM
CCOC(=O)C(C)Sc1nc(-c2ccc(OC)cc2)nc2c1c(=O)n(C)c(=O)n2C (stereo unspecified)	none (no result: GFP derepression, GBA activity)
CN(C)S(=O)(=O)c1cccc(C(=O)Nc2ccc(Cl)cn2)c1	none
CCN(CC)S(=O)(=O)c1ccc(NC(=O)Cn2c(=O)oc3ccccc32)cc1	GBA activity 8.5 (no result: HBB splice mod)
COc1cc(OC)c(/C=C2/C(=O)Nc3ccccc32)c(OC)c1	none (no result: GBA activity)
Cc1cc(NC(=O)c2ccc(NC(=O)c3cccs3)cc2)no1	GFP derepression inconclusive, GBA activity 2.4
COc1ccccc1Nc1nc(N)nc(CN2CCN(c3ccccc3)CC2)n1	GBA activity 6.8
CCOc1ccc(NCC2CCOC(C)(C)C2)cc1 (stereo unspecified)	none
CC(=C1C2C=CC1C1C(=O)NC(=O)C21)c1ccccc1 (stereo unspecified)	GFP derepression inconclusive, Caspase-7 inhib inconclusive, HBB splice mod 16µM (no result: Caspase-1 inhib)
Cc1ccccc1OCC(=O)NCCC(=O)O	none (no result: GBA activity)
CCN1C(=O)C(C(=O)Nc2ccc(OC)cc2)C2CC1(C)Oc1ccccc12 (stereo unspecified)	none
CCOC(=O)c1c(-c2cccs2)csc1NC(=O)CN1CC(C)OC(C)C1 (stereo unspecified)	none
COCc1cc(CN2CCCC2)c(O)c2ncccc12	GFP derepression inconclusive (no result: GBA activity)
O=C(NC1CCCCCC1)c1c(O)c2ccccc2[nH]c1=O	GBA activity 11 (no result: HBB splice mod)
CCOC(=O)N1CCc2c(sc3c2C(=O)NC(c2ccccc2)N3)C1 (stereo unspecified)	GBA activity 4
Cc1cc(C)n2nc(C(=O)Nc3ccccc3N3CCOCC3)nc2n1	none
CCC(C)(C(=O)NC1CCCC1)N(Cc1ccco1)C(=O)c1ccccn1 (stereo unspecified)	none
CN1CCc2c(sc3c2C(=O)NC(c2cccc(OC(=O)c4cccs4)c2)N3)C1 (stereo unspecified)	Caspase-7 inhib inconclusive (no result: GFP derepression, Caspase-1 inhib, GBA activity)
COc1cccc(N2CCN(Cc3nc(N)nc(Nc4ccccc4OC)n3)CC2)c1	GBA activity 3.9
COc1ccccc1Nc1nc(N)nc(CN2CCOCC2)n1	none (no result: GBA activity)
O=C(Nc1ccc(N2CCN(C(=O)c3ccccc3)CC2)c(Cl)c1)c1ccc(Br)o1	none (no result: Caspase-1 inhib, Ub-GFP proteasome, Caspase-7 inhib, HBB splice mod, GBA activity)
COC(=O)C1=C(C)Nc2nc(-c3ccccc3)nn2C1c1ccc(C)o1 (stereo unspecified)	none (no result: GBA activity)
COc1ccccc1Nc1nc(N)nc(CN2CCCCCC2)n1	none (no result: GBA activity)
Oc1c(CN2CCN(c3ccccn3)CC2)cc(Cl)c2cccnc12	GFP derepression 3.2µM
CCOC(=O)c1ccc(-n2c(=S)sc3c(=O)[nH]c(C)nc32)cc1	GBA activity 6.8
